AmpC inh no detg – blocks E. coli AmpC beta-lactamase in detergent-free assay; P00811; AmpC nitrocefin hydrolysis, absorbance 480 nm, 0.0001% Triton; Potency, µM (top dose mostly 57.1 µM), without a hit: top-dose activity change, negative = inhibition, usual class: inhibitors; actives 0.52% (n = 330,000);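 also: potency is read from the fitted curve at half-maximal effect; plate controls were no compound for no effect and no enzyme for full effect; nearly all actives have a fitted effect of over 20% in size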
Target sequence (P00811 whole entry, looked up): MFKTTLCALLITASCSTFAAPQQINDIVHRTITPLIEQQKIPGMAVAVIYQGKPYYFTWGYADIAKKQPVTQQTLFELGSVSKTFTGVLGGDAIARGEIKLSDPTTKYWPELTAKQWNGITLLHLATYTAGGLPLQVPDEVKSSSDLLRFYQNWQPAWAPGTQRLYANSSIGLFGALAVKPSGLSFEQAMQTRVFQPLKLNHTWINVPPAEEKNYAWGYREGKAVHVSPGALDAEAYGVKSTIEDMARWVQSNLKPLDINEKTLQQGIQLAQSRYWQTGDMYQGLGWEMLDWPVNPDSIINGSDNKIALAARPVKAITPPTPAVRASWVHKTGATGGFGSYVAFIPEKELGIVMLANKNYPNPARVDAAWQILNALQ
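20 mM phosphate pH 7.0 + 0.01% (detergent screen) or 0.0001% Triton X-100; 5.3 nM AmpC reagent; cpd preinc 15 min RT; nitrocefin (800 uM stock) to start; A480 q20 s × 4 min; Activity was normalised to no-enzyme and no-compound control wells.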
HCV inhibitor – HCV inhibition | Potency, µM (doses to about 41.8 µM), without a hit: top-dose activity change, negative = inhibition, most hits filed as inhibitors | actives 3.4% (n = 340,000) | Huh7.5.1 HCVcc-Cre infection, luciferase reporter, 44 h; also: potency is read from the fitted curve at half-maximal effect
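Whole-lifecycle infectious HCVcc-Cre system; cells 1,000/well, compound then virus (~0.5 moi) added 4 h after plating, 44 h culture. Luciferase read 15 sec following 15 min substrate incubation, room temp.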
AmpC inh detg – blocks E. coli AmpC beta-lactamase in detergent assay; Potency, µM (top dose mostly 114 µM), for inactives: at the top dose activity change, negative = inhibition, hits mostly inhibitors; actives 0.041% (n = 370,000); AmpC hydrolysis of nitrocefin, absorbance 480 nm, 0.01% Triton; P00811; AID 485294;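 also: potency is read from the fitted curve at half-maximal effect; 0% = no-compound wells and -100% = no-enzyme wells; nearly all actives have a fitted effect of over 25% in size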
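AmpC (5.3 nM in the dispensed reagent) in 20 mM phosphate pH 7.0 with 0.01% (detergent screen) or 0.0001% Triton X-100 was preincubated with compounds for 15 min at room temperature. Nitrocefin was then added from an 800 uM solution, and hydrolysis was followed at 480 nm.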
FMDV antiviral – antivirals against foot and mouth disease virus; FMDV antiviral cell-based qHTS; Potency, µM (doses to about 57.9 µM), inactives show at the highest dose activity change, negative = inhibition, most hits filed as inhibitors; actives 1.2% (n = 410,000); AID 1159524; calls by dose curve; tested in HEK293T cells; also: read-out not given here; potency is read from the fitted curve at half-maximal effect; nearly all actives have a fitted effect of over 45% in size
HCMV antiviral – human cytomegalovirus inhibition; AID 1259415; actives 4.5% (n = 410,000); activity change, negative = inhibition, % at 57.5 µM; HFF cells, HCMV-luciferase reporter, 72 h; hits give low values; in the data active = activity change below about -60%; inconclusive = no clear call, values can overlap the other calls; inactive = above about -39%
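Cell-based, HFFs, 1000 cells/well, 16 h 37C; cpds in DMSO + HCMV-luc, MOI 1 PFU/cell; 72 h 37C; OneGlo luminescence after 5 min RT; norm. to buffer vs Salinomycin 10uM.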
Active calls of the source: *; ? = inconclusive; nt = no result given; [ ] = dose if it differs, or a comment. The list is not random: actives were taken first. Their share in the collection is about 7.3%. Unless noted, calls follow the shape of the dose curve; as a rule, active = well fitted curve in the direction sought with a large enough effect; inconclusive = small, poorly fitted or top-dose-only effect, or another doubt; inactive = no such curve, though single readings can be large; an effect the other way counts as inactive or inconclusive. Unless noted, % is scaled to controls: 0 for no effect and ±100 for the full control effect.

SMILES	AmpC inh no detg	HCV inhibitor	AmpC inh detg	FMDV antiviral	HCMV antiviral
CC(=O)c1cnn(-c2c(Cl)cc(Cl)cc2Cl)c1C	-3%	-28%	5%	-11%	?
CC1(C(=O)Nc2ccc(Cl)c(C(F)(F)F)c2)Cc2c(-c3cccc(C(N)=O)c3)ccnc2O1 (stereo not drawn)	nt	nt	nt	?	-31
O=C(NC(=S)Nc1ccccc1N1CCCC1)c1ccc([N+](=O)[O-])cc1	-21%	?	9%	-7%	?
CC(=O)NC12CC3CC(C1)CC(C(=O)Oc1ccc(N(C)S(=O)(=O)c4cc(C)ccc4C)cc1)(C3)C2	45%	?	-5%	?	-13
Oc1ccccc1N1CCN(c2ncnc3scc(-c4ccc(F)cc4)c23)CC1	-12%	11µM*	-3%	-10%	-81*
O=C(Nc1ccc(N2CCOCC2)cc1)c1cc2ccccc2o1	-2%	?	-4%	-15%	8
COc1ccc(NC(=O)C2(C)Cc3c(-c4cccc(NC(C)=O)c4)ccnc3O2)cn1 (stereo not drawn)	nt	nt	nt	-16%	-72*
COC(=O)c1cc(NC(=O)CN2C(=O)C(=O)N(C3CCCC3)C2=O)cc(C(=O)OC)c1	-17%	1%	2%	-22%	-9
Cc1cc(C)cc(-n2nnc(-c3nsc(NC(=O)c4ccccc4Cl)n3)c2C)c1	nt	nt	-6%	1%	-6
N#CCn1c(CCl)nc2ccccc2c1=O	-28%	4%	2%	7.9µM*	-34
O=C(COC(=O)c1ccc(S(=O)(=O)N2CCOCC2)cc1)Nc1nc(-c2ccccc2)cs1	-51%	10%	2%	11%	2
CCN1CCN(C(=O)c2cnn(-c3ncc4c(n3)-c3ccccc3CCC4)c2COC)CC1	nt	nt	nt	9%	nt
c1cncc(-c2noc(-c3cccc4ccccc34)n2)c1	-17%	?	-3%	54%	211
CCOC(=O)c1cn(-c2ccc([N+](=O)[O-])cc2)c2cc(Cl)c([N+](=O)[O-])cc2c1=O	-12%	18%	0%	-22%	-18
COc1ccc(CNC(=O)Nc2nnc([C@H]3C[C@H](O)[C@@H](CO)O3)s2)cc1	nt	nt	nt	-16%	-97*
Nc1ccc(N2CCN(c3ccc(Cl)c(Cl)c3)CC2)cc1	-32%	?	?	0%	-85*
O=S1(=O)c2ccc(Br)cc2N2CCC[C@H]2CN1Cc1ccccc1	-24%	?	nt	-22%	-35
c1ccc(-c2ccccc2-c2nc(-c3cccnc3)no2)cc1	37%	11µM*	?	-7%	-16
O=C(Cn1c(=O)oc2cc(S(=O)(=O)N3CCCC3)ccc21)NC1CCCc2ccccc21 (stereo not drawn)	10µM*	2%	?	?	20
COc1cccc(CNC(=O)c2cc3cc(C)ccc3n2C)c1	nt	nt	17%	-8%	?
Cc1cc(Cn2nc(-c3ccccc3)cc2C(=O)NCc2cccc(C(F)(F)F)c2)on1	-18%	?	1%	-3%	1
CCCC(=O)OC/C(O)=C(\C#N)c1nc2ccccc2[nH]1	0%[2.29 µM]	25%	1%	-11%	-73*
CC(=O)C1=CCC(c2cccc3ccccc23)N(S(=O)(=O)c2ccc(C)cc2)C1 (stereo not drawn)	nt	nt	nt	-10%	-39
COc1ccccc1NC(=O)CSc1ccc(-c2sc(C)nc2C)nn1	nt	nt	5%	?	43
Cc1c(-c2ccccc2)nc2ccccc2c1C(=O)Oc1ccc([N+](=O)[O-])cc1	-11%	?	-12%	?	-76*
SMILES	AmpC inh no detg	HCV inhibitor	AmpC inh detg	FMDV antiviral	HCMV antiviral
Cc1nc2cc(NC(=O)[C@@H]3C[C@@H](Sc4ccccn4)CN3Cc3ccc4c(c3)OCCO4)ccc2s1	nt	nt	nt	4%	nt
O=C(Cn1c(=O)c2sccc2n(Cc2ccc([N+](=O)[O-])cc2)c1=O)NCCc1ccccc1	-45%	?	-12%	?	-73*
COc1ccc(-c2nc3cc(C)ccc3cc2CN(C(=O)c2cccs2)C2CC2)cc1OC	nt	nt	nt	-5%	nt
CC1CCN(S(=O)(=O)c2ccc3c(c2)oc(=O)n3CC(=O)N2c3ccccc3CC2C)CC1 (stereo not drawn)	-11%	13µM*	-14%	0%	42
Cc1ccc2oc(C(=O)NCC(c3ccco3)N3CCCC3)c(C)c2c1 (stereo not drawn)	71%	32µM*	3%	-13%	-15
O=S(=O)(NCc1ccco1)N1CCCCCC1	-8%	2%	-12%	34%	-62*
COc1ccc(NC(=O)CSc2ccc(-c3ccco3)nn2)cc1	-34%	-2%	-5%	-18%	-66*
CCOc1ccc(NC(=O)CN(C)C(=O)c2ccc(NC3CC3)c([N+](=O)[O-])c2)cc1OCC	42%	11µM*	-16%	-8%	11
COc1ccccc1OCC(=O)Nc1ccc(S(=O)(=O)N2CCCC2)cc1	-48%	-14%	-2%	-17%	26
O=C(Nc1nc2c(F)cc(F)cc2s1)C1CCN(C(=O)c2ccc(F)cc2)CC1	-39%	-20%	-13%	-12%	11
COc1cccc(N(C(=O)c2ccco2)c2nc(-c3sc(NC(=O)c4ccco4)nc3C)cs2)c1	-29%	4µM*	0%	-6%	?
CCNc1nc(NCc2ccccc2)nc(SCC(=O)Nc2ccccc2)n1	-35%	25µM*	2%	?	39
c1cnc2c(c1)ccc1ncccc12	-15%	8%	-2%	1%	0
Cc1cccc(Nc2nnc(-c3ccc(C)c(S(=O)(=O)N4CCN(C)CC4)c3)c3ccccc23)c1	nt	nt	-3%	-9%	-69*
O=C(Nc1cc(Cl)ccn1)C1CCN(S(=O)(=O)c2cccs2)CC1	-29%	?	-11%	?	-73*
O=C(CSc1nc2c([nH]c3ccccc32)c(=O)n1-c1ccccc1)N1CCCCC1	nt	nt	0%	-3%	-26
O=C(O)c1ccc(N/N=C/c2ccncc2)cc1	-2%	15%	?	31%	-1
CCOc1ccc(Cl)cc1-c1cc(C(=O)NCc2cc(C(F)(F)F)cc(C(F)(F)F)c2)[nH]n1	nt	nt	nt	?	1
CN(C)CCCN1c2ccccc2CCc2ccc(Cl)cc21	117%	?	2%	0%	-67*
CCC(CC)c1nnc(NC(=O)Cc2c[nH]c3ccccc23)s1	nt	nt	nt	-21%	9
O=C(CC1C(=O)NCCN1Cc1ccc(Cl)c(F)c1)NC1CCC1 (stereo not drawn)	6%	11%	0%	-10%	-11
CCOc1ccc(N2CC(C(=O)Nc3ccc4c(c3)OCO4)CC2=O)cc1 (stereo not drawn)	-11%	-3%	-6%	29%	-64*
CN(CC(=O)Nc1ccc(Cl)cc1F)C1CCS(=O)(=O)C1 (stereo not drawn)	-19%	8%	-14%	-22%	-100*
CCC(C)NC(=O)Cn1c(=O)n(Cc2ccc(C(=O)NCc3ccc(C)cc3)cc2)c(=O)c2ccccc21 (stereo not drawn)	nt	nt	8%	0%	-79*
NC(=O)CCC1NC(=S)N(Cc2ccccc2)C1=O (stereo not drawn)	-13%	2%	-10%	-14%	-67*

Bioassay records as filed in PubChem.
